Screening results deposited in PubChem by Broad Institute.
NOMO-1 viab: STK33 inhibitor candidate reducing NOMO-1 cell viability. 37,000 compounds, 7.5% hits. inhibition, % (no concentration beside the values). NOMO-1 AML viability, CellTiter-Glo luminescence, 72 h; in the data active means inhibition above about 80%; inconclusive means no clear call, values can overlap the other calls
MITF inhib: MITF inhibition | 37,000 compounds, 0.28% hits | inhibition, % (concentration not given with the values) | TRPM1 promoter luciferase, luminescence, 24 h; in the data active means inhibition above about 85%; inconclusive means no clear call, values can overlap the other calls; inactive means below about 68%;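 further: human melanocyte line stably carrying TRPM1 promoter luciferase reporter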
PD-1 reversal: reversal of PD-1 mediated T-cell inhibition | primary human CD4 T cells, PD-L1 beads, CellTiter-Glo 96 h | activation, % (concentration not given with the values) | 29,000 tested, under 10 active | AID 2316; call rule not given here;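 further: 0% = median vehicle wells and 100% = positive control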
Hedgehog inh: Sonic Hedgehog pathway inhibition. Shh-LIGHT2 Gli-luciferase reporter, 30 h. inhibition, % (no concentration beside the values). 22,000 compounds, 2.1% hits. AID 2313;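 active means mean inhibition across valid replicates above about 65%, limit read from the data; inconclusive means mean under the limit, yet half or more replicates past it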;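 further: pathway switched on by Shh-conditioned medium diluted 1 in 25 in low serum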
Active calls of the source: *; u = inconclusive; x = not tested or not shown. Hits are enriched below; roughly 8.1% of the tested compounds scored in any of these assays.

SMILES	NOMO-1 viab	MITF inhib	PD-1 reversal	Hedgehog inh
COc1ccc(CN(C)C[C@@H]2Oc3ccc(NC(=O)CCCCCC(=O)Nc4ccccc4N)cc3CC(=O)N([C@@H](C)CO)C[C@@H]2C)cc1	127*	27	0	x
CC(C)C[C@](CC(=O)OCc1ccc(O[C@@H]2O[C@H](CO)[C@@H](O)[C@H](O)[C@H]2O)cc1)(O[C@@H]1O[C@H](CO)[C@@H](O)[C@H](O)[C@H]1O)C(=O)OCc1ccc(O[C@@H]2O[C@H](CO)[C@@H](O)[C@H](O)[C@H]2O)cc1	95*	13	0	13
C[C@@H]1CN([C@H](C)CO)C(=O)c2cc(NC(=O)NC3CCCCC3)ccc2O[C@@H]1CN(C)Cc1ccc(C(=O)Nc2ccccc2N)cc1	99*	-9	-2	x
O=C(CSc1nc2ccccc2s1)NO	21	71	1	x
C[C@@H]1CN([C@H](C)CO)C(=O)Cc2cc(NC(=O)Nc3ccc(F)cc3)ccc2O[C@H]1CN(C)Cc1ccc(-c2ccccc2)cc1	127*	5	-4	0
C[C@H](CO)N1C[C@H](C)[C@@H](CN(C)S(=O)(=O)c2ccccc2)Oc2ccc(NC(=O)Nc3ccc(C(F)(F)F)cc3)cc2C1=O	69	u	-2	8
C=C1C(=O)O[C@@H]2[C@H]3C(=C)[C@@H](O[C@@H]4O[C@H](CO)[C@@H](OC(=O)/C=C/c5ccc(O)c(O)c5)[C@H](O)[C@H]4O)C[C@H]3C(=C)C[C@@H](O)[C@@H]12	x	x	x	-14
C[C@H]1CN([C@@H](C)CO)C(=O)c2cccc(NC(=O)Nc3ccc(C(F)(F)F)cc3)c2O[C@H]1CN(C)C(=O)Nc1ccc(C(F)(F)F)cc1	70	29	1	-14
C[C@@H]1CN([C@@H](C)CO)C(=O)c2cccc(NC(=O)CCCCCC(=O)Nc3ccccc3N)c2O[C@@H]1CN(C)Cc1ccc(Cl)c(Cl)c1	126*	39	0	x
CS(=O)(=O)N(CC(=O)Nc1cc(Cl)ccc1Oc1ccccc1)c1cc(Cl)ccc1Cl	70	27	0	x
O=C(CSc1nc(-c2ccccc2)c2cc(Cl)ccc2n1)N1N=CCC1c1ccccc1 (centres undefined)	43	20	-1	x
CC(C)NC(=O)N(C)C[C@@H]1Oc2c(NC(=O)NC3CCCCC3)cccc2C(=O)N([C@H](C)CO)C[C@H]1C	25	-4	0	-12
COc1cc(NC(=O)COc2ccc(I)cc2)c(C(=O)O)cc1OC	2	-5	2	x
COc1ccc([N+](=O)[O-])cc1NC(=O)COc1ccc(Cl)cc1Br	22	-12	1	x
O=C(c1nn2c(C(F)(F)F)cc(-c3cccs3)nc2c1Cl)N1CCCc2ccccc21	107*	-19	-16	47
C[C@H]1CN([C@@H](C)CO)C(=O)c2cc(NS(=O)(=O)c3ccccc3)ccc2O[C@H]1CN(C)Cc1ccc(Cl)c(Cl)c1	73	30	-8	x
C[C@@H]1CN([C@@H](C)CO)C(=O)c2cccc(NC(=O)CCCCCC(=O)Nc3ccccc3N)c2O[C@@H]1CN(C)Cc1ccc(C(F)(F)F)cc1	119*	33	2	x
C[C@H](CO)N1C[C@H](C)[C@H](CN(C)C(=O)Nc2ccc(C(F)(F)F)cc2)Oc2c(NC(=O)Nc3cccc4ccccc34)cccc2C1=O	102*	35	-6	-34
OCCN(Cc1ccccc1)c1ncnc2c1sc1nc(N3CCOCC3)c3c(c12)CCCC3	20	22	-5	x
CN1C(=O)[C@@]2(Cc3ccccc3)SSS[C@]1(CO)C(=O)N2C	108*	91*	-17	70*
C[C@@H]1CN([C@H](C)CO)C(=O)c2cccc(NC(=O)C3CCCCC3)c2O[C@H]1CN(C)CC1CCCCC1	111*	18	-5	6
C[C@@H]1CN([C@H](C)CO)C(=O)c2cccc(NC(=O)Nc3ccc(C(F)(F)F)cc3)c2O[C@@H]1CN(C)C(=O)Nc1ccc(C(F)(F)F)cc1	98*	20	1	2
C[C@@H]1CN([C@@H](C)CO)C(=O)c2cc(NS(=O)(=O)c3ccc(F)cc3)ccc2O[C@H]1CN(C)Cc1ccc(C(=O)Nc2ccccc2N)cc1	u	2	0	x
C[C@@H]1CN([C@@H](C)CO)C(=O)c2cccc(NC(=O)NC3CCCCC3)c2O[C@@H]1CN(C)Cc1ccc(Oc2ccccc2)cc1	85*	5	-5	43
COc1ccc(CCN2CCC(Nc3nc4ccccc4n3Cc3ccc(F)cc3)CC2)cc1	114*	-10	1	40
SMILES	NOMO-1 viab	MITF inhib	PD-1 reversal	Hedgehog inh
CCC(=O)OCC(=O)[C@@]1(OC(=O)CC)[C@H](C)CC2C3C([C@@H](O)C[C@@]21C)[C@@]1(C)C=CC(=O)C=C1C[C@H]3Cl (some centres undefined)	41	-2	x	68*
N#C/C(=C\c1cc(Cl)cc(Cl)c1)c1cccnc1	83*	2	-3	73*
C[C@H](CO)N1C[C@H](C)[C@@H](CN(C)C(=O)Nc2ccc(C(F)(F)F)cc2)Oc2c(NC(=O)Nc3cccc4ccccc34)cccc2C1=O	100*	21	-5	17
Cc1c(NC(=O)CN(c2ccccc2F)S(C)(=O)=O)cccc1[N+](=O)[O-]	37	-8	-1	x
COC(=O)C(NC(=O)c1ccc([N+](=O)[O-])o1)C(C)C (centres undefined)	113*	-9	x	x
C[C@H](CO)N1C[C@H](C)[C@@H](CN(C)Cc2ccc(Cl)c(Cl)c2)Oc2ccc(NS(=O)(=O)c3ccc(F)cc3)cc2C1=O	35	1	-3	27
COc1cccc(NC(=O)CSc2nnc(-c3ccncc3)n2-c2ccc(C)cc2)c1	4	-8	-2	x
COc1cccc(OCC(=O)Nc2cc([N+](=O)[O-])ccc2OC)c1	-14	35	-3	x
C[C@@H]1CN([C@@H](C)CO)C(=O)c2cc(NC(=O)Nc3ccc4c(c3)OCO4)ccc2O[C@@H]1CN(C)Cc1ccc(C(=O)Nc2ccccc2N)cc1	108*	3	-2	x
CC1=CC(C)(C)N2C(=O)C(=O)c3cc(OC(=O)CN4C(=O)c5ccccc5C4=O)cc1c32	115*	-30	-7	x
C=C1C(=O)O[C@@H]2/C=C(\C)[C@H](OC(C)=O)C/C=C(/C)C[C@@H](OC(=O)/C(=C/CO)CO)C12 (some centres undefined)	108*	-1	-8	u
CC(C)(C)c1cc(C(=O)CSc2nc3ccccc3[nH]2)cc(C(C)(C)C)c1O	102*	u	x	x
Cc1ccc2oc(C(=O)Nc3sc4c(c3C(=O)NC3CCS(=O)(=O)C3)CCC4)c(C)c2c1 (centres undefined)	106*	11	-11	x
C[C@@H]1CCCCO[C@@H](CN(C)S(=O)(=O)c2cccs2)[C@@H](C)CN([C@H](C)CO)C(=O)c2cc(NS(C)(=O)=O)ccc2O1	13	-2	-1	67*
C[C@H]1CN([C@@H](C)CO)C(=O)Cc2cc(NC(=O)Nc3ccc(C(F)(F)F)cc3)ccc2O[C@H]1CN(C)CC1CCCCC1	130*	1	-5	u
C[C@H](CO)N1C[C@H](C)[C@@H](CN(C)Cc2ccc(Oc3ccccc3)cc2)Oc2ccc(NC(=O)Nc3ccc(F)cc3)cc2C1=O	29	11	0	19
CS(=O)(=O)N(CC(=O)Nc1ccccc1C(=O)O)c1cccc(C(F)(F)F)c1	-14	-9	2	x
Nc1ncnc2c1ncn2C1CCC(CO)O1 (centres undefined)	-12	1	3	-62
